Data taken from PubChem BioAssay (EPA / NIEHS).
Records with an inconclusive call do not appear. The source made the active and inactive calls. How the source made its calls: active means hit-call score of the fitted dose curve at least 0.9, where 1 is the maximum; inconclusive means response in the unintended direction; inactive means score below 0.9.

What was measured:
[1] = molecular target: human Adrenergic, Alpha 2c Receptor (Adra2C), ADRA2C (gene 152) (UniProt P18825); assay: NVS_GPCR_hAdra2C: NovaScreen (NVS) G Protein-Coupled Receptor Assay for human Adrenergic, Alpha 2c Receptor (Adra2C) (AID 2283259)
Chain of human Adrenergic, Alpha 2c Receptor (Adra2C), ADRA2C (gene 152) (P18825 whole entry, looked up): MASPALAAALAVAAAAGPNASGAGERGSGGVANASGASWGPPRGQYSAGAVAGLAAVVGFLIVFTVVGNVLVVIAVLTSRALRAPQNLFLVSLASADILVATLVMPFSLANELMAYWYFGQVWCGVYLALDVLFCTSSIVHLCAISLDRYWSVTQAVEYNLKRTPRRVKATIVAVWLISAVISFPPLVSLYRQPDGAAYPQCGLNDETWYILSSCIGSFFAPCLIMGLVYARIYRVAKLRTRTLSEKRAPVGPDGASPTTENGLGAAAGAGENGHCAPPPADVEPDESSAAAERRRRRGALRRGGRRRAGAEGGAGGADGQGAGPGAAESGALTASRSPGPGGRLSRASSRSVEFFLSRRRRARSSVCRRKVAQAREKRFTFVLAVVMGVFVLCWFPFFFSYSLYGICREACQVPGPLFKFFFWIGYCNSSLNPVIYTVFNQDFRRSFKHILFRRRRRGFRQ
Method in brief: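 Radioligand binding on Sf9-expressed receptor membranes, 1 h after chemical dosing, filter-based scintillation read-out. Loss of binding fitted positively versus DMSO; primary duplicate screen at 25 uM, actives retested in concentration series.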

[2] = molecular target: human Adrenergic, Beta 3 Receptor (Adrb3), ADRB3 (gene 155) (UniProt P13945); assay: NVS_GPCR_hAdrb3: NovaScreen (NVS) G Protein-Coupled Receptor Assay for human Adrenergic, Beta 3 Receptor (Adrb3) (AID 2283262)
Chain of human Adrenergic, Beta 3 Receptor (Adrb3), ADRB3 (gene 155) (P13945 whole entry, looked up): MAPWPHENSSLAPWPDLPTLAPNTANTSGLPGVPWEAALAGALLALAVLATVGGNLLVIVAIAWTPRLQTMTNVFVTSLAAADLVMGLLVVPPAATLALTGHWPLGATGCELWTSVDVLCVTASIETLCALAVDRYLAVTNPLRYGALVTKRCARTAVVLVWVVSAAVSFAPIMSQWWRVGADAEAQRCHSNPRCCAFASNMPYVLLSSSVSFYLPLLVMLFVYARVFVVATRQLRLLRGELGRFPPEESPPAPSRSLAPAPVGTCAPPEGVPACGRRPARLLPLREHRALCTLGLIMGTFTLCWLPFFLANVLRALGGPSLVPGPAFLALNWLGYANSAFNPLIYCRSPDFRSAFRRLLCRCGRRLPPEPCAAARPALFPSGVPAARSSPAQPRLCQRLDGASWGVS
Method in brief: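 Membranes from SK-N-MC cells pretreated with isoproterenol and 8-bromo-cAMP were used in a radioligand competitive displacement binding assay. Binding was read by filter-based scintillation counting 1 hour after dosing. Primary screening was in duplicate at 25 uM, with concentration series in follow-up.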

[3] = molecular target: human Dopamine Receptor D2 (DRD2), DRD2 (gene 1813) (UniProt P14416); assay: NVS_GPCR_hDRD2s: NovaScreen (NVS) G Protein-Coupled Receptor Assay for human Dopamine Receptor D2 (DRD2) (AID 2283266)
Chain of human Dopamine Receptor D2 (DRD2), DRD2 (gene 1813) (P14416 whole entry, looked up): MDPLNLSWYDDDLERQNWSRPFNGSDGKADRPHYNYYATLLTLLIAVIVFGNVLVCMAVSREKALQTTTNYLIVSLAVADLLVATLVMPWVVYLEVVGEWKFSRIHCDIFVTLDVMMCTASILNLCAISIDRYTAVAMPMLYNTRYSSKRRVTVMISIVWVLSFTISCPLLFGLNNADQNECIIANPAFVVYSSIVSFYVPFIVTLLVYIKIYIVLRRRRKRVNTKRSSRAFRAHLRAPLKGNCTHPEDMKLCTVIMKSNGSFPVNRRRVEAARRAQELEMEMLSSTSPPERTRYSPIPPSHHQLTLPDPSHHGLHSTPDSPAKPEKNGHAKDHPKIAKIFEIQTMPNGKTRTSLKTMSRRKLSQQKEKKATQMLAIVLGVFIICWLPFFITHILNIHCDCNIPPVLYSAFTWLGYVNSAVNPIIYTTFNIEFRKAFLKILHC
Method in brief: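 Radioligand displacement used human DRD2 membranes extracted from CHO cells and was read by filter-based scintillation counting after 1.5 hours. Primary screening was in duplicate at 25 uM. Loss of signal versus DMSO was fitted, with concentration series in follow-up.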

[4] = molecular target: D(1A) dopamine receptor (Homo sapiens) (UniProt P21728); assay: NVS_GPCR_hDRD1: NovaScreen (NVS) G Protein-Coupled Receptor Assay for human Dopamine Receptor D1 (DRD1) (AID 2283269)
Chain of D(1A) dopamine receptor (Homo sapiens) (P21728 whole entry, looked up): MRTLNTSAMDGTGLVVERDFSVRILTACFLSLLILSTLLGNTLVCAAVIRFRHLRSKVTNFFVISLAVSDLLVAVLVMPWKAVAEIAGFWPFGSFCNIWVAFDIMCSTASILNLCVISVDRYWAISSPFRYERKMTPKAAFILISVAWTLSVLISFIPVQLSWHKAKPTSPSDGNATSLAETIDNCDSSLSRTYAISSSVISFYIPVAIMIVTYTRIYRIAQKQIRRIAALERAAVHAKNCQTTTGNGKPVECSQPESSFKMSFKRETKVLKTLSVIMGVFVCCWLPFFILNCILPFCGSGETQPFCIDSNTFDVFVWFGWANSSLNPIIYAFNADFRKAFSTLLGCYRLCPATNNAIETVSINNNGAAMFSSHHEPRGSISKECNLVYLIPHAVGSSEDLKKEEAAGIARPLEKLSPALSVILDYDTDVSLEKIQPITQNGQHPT
Method in brief: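 Extracted HEK293 DRD1 is incubated 1 h with compound and a tritiated or iodinated radioligand, then filtered and counted. Screening runs 25 uM in duplicate with on-plate positive and negative controls.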

Structure (SMILES): CN(Cc1cnc2nc(N)nc(N)c2n1)c1ccc(C(=O)N[C@@H](CCC(=O)O)C(=O)O)cc1
- outcome [1]: inactive
- outcome [2]: inactive
- AC50 [3]: 22 µM (active)
- AC50 [4]: 25 µM (active)

Structure (SMILES): Cc1[nH]nc2c1N=C(c1ccccc1Cl)c1cc([N+](=O)[O-])ccc1N2
- outcome [1]: inactive

Structure (SMILES): CCCCCCCCC(C)=O
- outcome [4]: inactive
